From PubChem
FLuc counter – qHTS profiling assay for firefly luciferase inhibitor/activator using purifed enzyme and Km concentrations of substrates (counterscreen for miR-21 project) | purified FLuc, Km substrates, luminescence inhibition | Potency, µM (titrated, usually from 57.5 µM), for the others: at the top dose activity change, negative = inhibition, hits mostly inhibitors | actives 6.9% (n = 360,000) | AID 588342, 2011;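 note: plate controls were vehicle for no effect and reference inhibitor for full effect; nearly all actives have a fitted effect of over 55% in size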
Target sequence (P08659 whole entry, looked up): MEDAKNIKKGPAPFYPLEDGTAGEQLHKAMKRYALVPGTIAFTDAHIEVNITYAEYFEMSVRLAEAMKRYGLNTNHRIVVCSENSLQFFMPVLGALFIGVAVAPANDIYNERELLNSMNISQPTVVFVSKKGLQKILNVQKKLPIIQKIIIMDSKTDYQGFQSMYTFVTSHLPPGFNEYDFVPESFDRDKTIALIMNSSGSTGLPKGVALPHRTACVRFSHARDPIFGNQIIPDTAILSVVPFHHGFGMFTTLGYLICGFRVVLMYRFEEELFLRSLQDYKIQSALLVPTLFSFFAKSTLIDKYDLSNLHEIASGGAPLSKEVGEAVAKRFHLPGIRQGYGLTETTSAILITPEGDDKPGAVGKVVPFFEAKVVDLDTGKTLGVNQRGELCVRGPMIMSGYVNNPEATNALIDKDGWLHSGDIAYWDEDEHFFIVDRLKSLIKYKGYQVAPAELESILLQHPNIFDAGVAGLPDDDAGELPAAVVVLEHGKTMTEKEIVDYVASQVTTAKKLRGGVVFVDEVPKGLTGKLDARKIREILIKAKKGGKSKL
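Biochemical qHTS of compounds, final roughly 60 µM downward over six points, against 10 nM purified firefly luciferase using Km concentrations of substrates (10 uM D-luciferin, 10 uM ATP) in Tris acetate pH 7.5 buffer; luminescence output.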
NPC1 promoter act – qHTS Assay for NPC1 Promoter Activators | Huh7 NPC1 promoter luciferase reporter, 24 h | Potency, µM (series often up to 9.22 µM), for the others: at the top dose activation, actives largely listed as activators | actives 2.4% (n = 320,000); note: % of control where 0% means no effect; nearly all actives have a fitted effect of over 60% in size
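Quantitative HTS used a cell-based reporter: Huh7 cells stably bearing the NPC1 promoter upstream of luciferase were treated with compounds for 24 h, and promoter activation was read as luminescence.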
Rab9 promoter act – qHTS Assay for Rab9 Promoter Activators; Potency, µM (titrated, usually from 9.22 µM), without a hit: top-dose activation, negative = inhibition, hits mostly activators; Huh7 Rab9 promoter-luciferase reporter, luminescence, 24 h; actives 2.8% (n = 320,000); note: % of control where 0% means no effect; nearly all actives have a fitted effect of over 60% in size
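Steps: seed 1500 Huh7 Rab9-luc cells per well, rest 2 h at 37 °C; add compound in DMSO; incubate 24 h; add luciferase reagent, 10 min ambient; read luminescence.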
ELG1 genotox – qHTS screen for small molecules that induce genotoxicity in human embryonic kidney (HEK293T) cells expressing luciferase-tagged ELG1; actives 1.3% (n = 330,000); HEK293T ELG1-luciferase reporter, luminescence, 16 h; AID 504466, 2011; Potency, µM (top dose mostly 46 µM), for inactives: at the top dose activity change, positive = activation, usual class: activators; note: % of control where 0% means no effect; nearly all actives have a fitted effect of over 60% in size
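DMSO vehicle served as control against compound-treated ELG1-luciferase HEK293T cells; exposure lasted 16 hr at 37 °C and 5% CO2, followed by ONE-Glo luminescence detection after 30 min.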
SMN2 splice enh – qHTS Assay for Enhancers of SMN2 Splice Variant Expression; actives 2.8% (n = 210,000); HEK293 SMN2-luciferase splicing reporter, luminescence, 30-36 h; AID 1458, 2008; Potency, µM (highest dose often 46.1 µM), for inactives: at the highest dose activity change, positive = activation, most hits filed as activators; note: % of control where 0% means no effect; nearly all actives have a fitted effect of over 55% in size
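HEK293 cells carry an SMN2 minigene-luciferase reporter in which exon 7 inclusion puts luciferase in frame. Cells were seeded at 2000 cells/well, attached for 10-12 hours, then exposed to compounds for 30-36 hours at 37C before ONE-Glo luminescence.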
Active calls of the source: *; ? = inconclusive; · = no result given; [ ] = remark or other dose. Most compounds without a hit are left out; they make up all but 7.4% or so of the library. Calls come from the whole dose curve; as a rule, active = well fitted curve in the direction sought with a large enough effect; inconclusive = small, poorly fitted or top-dose-only effect, or another doubt; inactive = no such curve, though single readings can be large; an effect the other way counts as inactive or inconclusive. Potency is the fitted concentration of half-maximal effect.

SMILES	FLuc counter	NPC1 promoter act	Rab9 promoter act	ELG1 genotox	SMN2 splice enh
O=C(NS(=O)(=O)c1ccc(Cl)cc1)c1ccccc1	-14.7%	-8.3%	11.5%	0.5%	10.2%
CC(C)COC(=S)Nc1ccccc1	16.9µM*	-0.4%	2.2%	?	-9.5%
c1ccc(CN(CCN(Cc2ccccn2)Cc2ccccn2)Cc2ccccn2)nc1	·	·	·	·	-101.1%
CNC(=O)Nc1cccc2cccnc12	5.3%	-1.6%	-4.8%	-1.0%	·
COc1ccc(-c2nc3sc(CCNC(=O)c4cc(OC)c(OC)c(OC)c4)c(C)n3n2)cc1	10.7µM*	·	·	·	·
O=C(OCC(=O)N1CCN(C(=O)c2ccco2)CC1)c1ccccc1C(=O)c1ccccc1	-0.5%	-2.1%	-4.1%	-1.7%	-7.8%
Cc1[nH]n(-c2ccc(Br)cc2)c(=O)c1/C=N/NC(=O)c1ccccc1	2.13µM*	-21.8%	-36.4%	?	·
Cc1c(O)nc2sc3ccccc3n2c1=O	-4.8%	0.3%	0.5%	-1.6%	·
O=C1Nc2ccccc2C1(O)C/C(=N/O)c1ccccc1 (centres undefined)	0.7%	-0.7%	1.4%	-0.2%	22.1%
Cc1cc(N=Nc2ccc(C)c(N=Nc3cc(C)c(N)cc3N)c2)c(N)cc1N	0.536µM*	2.82µM*	2.82µM*	2.31µM*	·
COC(=O)c1ccc(-c2ccc(/C=N/NC(=O)CC3(C)OCCCO3)o2)cc1	?	?	?	8.6%	11.2µM*
COc1cccc2c1OCC/C2=N\NC(=O)COc1ccccc1C	6.75µM*	8.6%	1.4%	9.0%	16.6%
Clc1ccccc1OCc1nnc2n1CCCCC2	2.7%	0.0%	1.8%	3.4%	·
O=CN1CCN(C(=O)c2ccc(-c3nc4ccccc4s3)s2)CC1	10.7µM*	1.78µM*	1.12µM*	?	·
Cc1ccc(Nc2nc(N/N=C/c3c[nH]c4ccccc34)nc(N3CCOCC3)n2)cc1	?	0.0%	1.2%	-7.6%	8.3%
COc1ccc(CCOC(=O)c2ccc(N)c([N+](=O)[O-])c2)cc1	-8.2%	-1.2%	0.7%	-5.5%	·
CC(=O)c1c(C)[nH]c(C(=O)Nc2cccnc2)c1C	-0.3%	2.6%	-2.0%	3.6%	21.2%
O=C(COc1ccc(Cl)cc1Br)NC(=O)NC1CCCC1	6.01µM*	3.55µM*	3.16µM*	?	·
O=C(CNC(=O)c1ccccc1F)N/N=C/c1cccnc1	-13.6%	10.2%	24.1%	8.1%	·
O=C(CCn1c(=S)[nH]c2ccccc2c1=O)NCCc1ccc(Cl)cc1	-1.7%	-3.2%	-6.0%	17.8%	-9.2%
O=C(NNC(=O)c1ccccc1O)c1ccc(Cl)cc1	9.53µM*	?	?	?	17.7%
O=C(O)c1ccc(N2Cc3ccccc3C2)cc1O	23.9µM*	20.8%	27.3%	2.5%	-6.0%
CC(=O)c1cccc(NC(=O)Cn2c(=O)c(CNc3ccc(C)cc3)cc3cc4c(cc32)OCCO4)c1	-7.5%	·	·	·	·
Cc1nn(-c2ccccc2)c(C)c1Cc1ccc(O)cc1	23.9µM*	?	?	2.6%	·
CCCn1cnc2cc(NCc3cccc(OC)c3)ccc21	16.9µM*	?	?	15.9%	12.6µM*
SMILES	FLuc counter	NPC1 promoter act	Rab9 promoter act	ELG1 genotox	SMN2 splice enh
CCOc1ccccc1NC(=O)NNC(=O)CCc1ccc(OC)cc1	0.5%	-2.7%	3.9%	-0.2%	·
O=C(O)COc1ccc(-c2nccc(-c3ccccn3)n2)cc1	3.38µM*	-0.4%	-2.2%	-3.1%	-17.8%
Cc1cc(/C=N/NC(=O)c2ccc(CN3CCOCC3)cc2)c(C)n1-c1ccccc1	6.75µM*	0.9%	-0.9%	?	-51.4%
NNc1nc2sc3c(c2c(=O)n1Cc1ccccc1)CCC3	6.75µM*	-3.6%	17.1%	5.9%	·
O=C(Cc1ccc(F)cc1)Nc1nccs1	-1.3%	-0.7%	4.4%	-10.6%	·
COc1cc(C(c2c(C)[nH][nH]c2=O)c2c(C)[nH][nH]c2=O)ccc1OC(=O)c1ccccc1OC	?	·	·	·	8.0%
Cn1c(=O)[nH]c(=O)c2c1nc(CN1CCN(c3ccccc3)CC1)n2Cc1c(F)cccc1Cl	-5.2%	·	·	·	1.4%
Cc1ccc2cc3c(N)nn(C(=O)c4cccc(F)c4)c3nc2c1	-2.6%	·	·	·	-8.9%
CCOC(=O)C1CCN(C(=O)C2CCN(c3nc4ccc(OC)cc4s3)CC2)CC1	15.1µM*	-7.8%	-10.6%	-9.6%	-45.2%
CCc1nc(SCC(=O)Nc2cc(OC)ccc2OC)c2c(C)c(C)sc2n1	-2.1%	-4.5%	-1.3%	-5.6%	·
COC(=O)c1c(-c2cccs2)csc1NC(=O)COc1ccc(C)cc1	-18.4%	·	·	·	·
Cc1ccc(C)n1-c1ccc(-c2nnco2)cc1	-16.4%	-0.4%	1.6%	10.5%	6.7%
CN(C)c1ccc(NC(=S)c2ccc3ccccc3n2)cc1	16.9µM*	?	23.8%	?	·
COc1ccc(Cl)cc1NC(=O)C(C)n1c(=O)cc(C(F)(F)F)c2c(C)nn(C)c21 (centres undefined)	-8.2%	·	·	·	·
Cc1cc(C)nc(SCC(=O)N/N=C/c2ccc3c(c2)OCO3)n1	9.53µM*	?	27.9%	?	·
Cc1csc(NC(=O)c2cncc(Br)c2)n1	9.53µM*	2.82µM*	1.12µM*	?	12.6µM*
COc1cccc(/C=N/NC(=O)c2cc(-c3cccn3C)n[nH]2)c1O	26.9µM*	-28.2%	-43.0%	5.8%	-96.4%
COc1ccc(NC(=O)Cn2c(=O)n(Cc3ccco3)c(=O)c3sc4ccccc4c32)cc1OC	-1.0%	·	·	·	-0.7%
CC(=O)c1ccc(S(=O)(=O)Nc2ccc(C(=O)N3CCC3)cc2)cc1	-0.3%	-0.3%	0.4%	1.2%	·
O=C(NC(=S)Nc1ccc(Cl)cc1)c1ccccc1	10.7µM*	?	?	21.8%	·
O=C(Nc1ccc(Br)cc1)c1cc2ccccn2n1	0.953µM*	0.562µM*	0.316µM*	?	·
CN(C)c1ccc(NC2=C(Cl)C(=O)c3ccccc3C2=O)cc1	7.57µM*	0.8%	-41.2%	?	-82.6%
COc1cc([N+](=O)[O-])ccc1NC(=O)CCS(=O)(=O)c1ccc2c(c1)n(C)c(=O)c(=O)n2C	1.6%	-4.8%	-6.3%	-0.2%	·
Cc1ccc(S(=O)(=O)NCCc2nnc3ccc(SCc4ccccc4C)nn23)cc1	-14.5%	·	·	·	·
CCn1nnc(NC(=O)c2cccc(-c3cc4ccccc4oc3=O)c2)n1	15.1µM*	?	2.51µM*	?	12.6µM*
CCC(=O)Nc1ccc(NC(=O)c2ccccn2)cn1	10.7µM*	1.26µM*	0.631µM*	2.51µM*	14.1µM*
CCOc1ccc(C2C(C(C)=O)=C(O)C(=O)N2CCc2c[nH]c3ccccc23)cc1 (centres undefined)	-12.9%	0.7%	11.6%	-0.1%	·
COc1ccc2[nH]cc(CCNC(=O)COc3cc(C)cc4oc(=O)cc(C)c34)c2c1	1.4%	0.7%	2.1%	-6.3%	·
